# Measured values as given in PubChem BioAssay (Tox21).
# Records with an inconclusive call do not appear. A number with no mark means an inactive call. Calls of active or inactive are those of the source. The call rests on the fitted dose curve.
# Assay: qHTS assay for small molecule agonists of the antioxidant response element (ARE) signaling pathway - cell viability counter screen (AID 743203); further: nearly all actives have a fitted effect of over 55% in size
# Conditions: ARE-bla HepG2 viability, CellTiter-Glo luminescence, 16 h; series mostly up to 73.3 µM; viability change, negative = cytotoxic: at the top concentration
# Description: National Center for Advancing Translational Sciences [NCATS]
# NIH Chemical Genomics Center [NCGC]
# U.S. Environmental Protection Agency [EPA]
# National Institutes of Environmental Health Sciences [NIEHS]
# National Toxicology Program [NTP]
# U.S. Food and Drug Administration [FDA]
# Oxidative stress has been implicated in the pathogenesis of a variety of diseases ranging from cancer to neurodegeneration. The antioxidant response element (ARE) signaling pathway plays an important role in the amelioration of oxidative stress. The CellSensor ARE-bla HepG2 cell line (Invitrogen) can be used for analyzing the Nrf2/antioxidant response signaling pathway. Nrf2 (NF-E2-related factor 2) and Nrf1 are transcription factors that bind to AREs and activate these genes. The CellSensor ARE-bla Hep G2 cell line contains a beta-lactamase reporter gene under control of the Antioxidant Response Element (ARE) stably integrated into HepG2 cells. The activation of the report gene under culture conditions can be detected by fluorescence intensity. This cell line has been used to screen the Tox21 10K compound library to identify agonists that induce oxidative stress. The cytotoxicity of the Tox21 compound library against the ARE-bla cell line was tested in parallel by measuring the cell viability using CellTiter-Glo assay (Promega, Madison, WI) in the same wells.
# Tox21 Assay Protocol Summary:
# ARE-bla HepG2 cells were dispensed at 2,000 cells/5 ul/well in 1536-well white wall/solid bottom plates using a Multidrop Combi (ThermoFisher Scientific, Waltham, MA) dispenser. After the assay plates were incubated at 37C/5% CO2 for 5 hrs, 23 nL of compounds dissolved in DMSO, positive controls or DMSO only was transferred to the assay plate by a pintool work station (Kalypsys, San Diego, CA). The plates were incubated at 37C/5% CO2 for 16 hrs, followed by addition of 4 ul/well of CellTiter-Glo reagent into the assay plates using a Flying Reagent Dispenser (Aurora Discovery, San Diego, CA). After 30 min incubation at room temperature, the luminescence intensity in the assay plates was measured using a ViewLux (PerkinElmer, Shelton, CT) plate reader.
# On the % scale 0 is the no-effect control and ±100 the full control effect; potency means the concentration at half of the fitted maximal effect.
SMILES,"viability change, negative = cytotoxic",Potency
CCOP(=O)(Sc1ccccc1)Sc1ccccc1,-16.8%,
COC(=O)N(OC)c1ccccc1COc1ccn(-c2ccc(Cl)cc2)n1,,43.3 µM (active)
CN1[C@@H]2CC[C@H]1CC(O)C2 (stereo not given in full),-0.0001% [at 94.8 µM],
O=C(N[C@@H]1N=C(c2ccccc2F)c2cccc3c2N(CC3)C1=O)c1cc2ccccc2[nH]1,1.01%,
Cc1c([N+](=O)[O-])c(C)c([N+](=O)[O-])c(C(C)(C)C)c1[N+](=O)[O-],-20.7%,
ClC1=C(Cl)[C@]2(Cl)[C@@H]3[C@H]4C[C@H]([C@@H]5O[C@H]45)[C@@H]3[C@@]1(Cl)C2(Cl)Cl,-12.7%,
[O-][Cl+3]([O-])([O-])O,-12.5% [at 94.8 µM],
C1=CCC=C1,12.6%,
O=S1(=O)OCC2C(CO1)C1(Cl)C(Cl)=C(Cl)C2(Cl)C1(Cl)Cl (stereo not given),-21.4%,
C=C(C)C(=O)[O][Sn]([CH2]CCC)([CH2]CCC)[CH2]CCC,,0.433 µM (active)
COC(=O)/C=C(\C)OP(=O)(OC)OC,-5.39%,
CCCCN(CCCC)C(=S)S,8.16%,
[Cl-].[Cl-].[Cl-].[Yb+3],10%,
CCC(OC(C)=O)C(CC(C)NC)(c1ccccc1)c1ccccc1 (stereo not given),,77.6 µM (active)
Nc1c(Cl)c(Cl)c(Cl)c(Cl)c1Cl,-15.5%,
CC(C)(C)c1ccc(OP(=O)(Oc2ccccc2)Oc2ccccc2)cc1,0.705% [at 94.8 µM],
O=[N+]([O-])c1ccccc1-c1ccccc1,2.46%,
CCC(C)c1cccc(C(C)CC)c1O (stereo not given),0.629%,
O=C(N[C@H]1N=C(c2ccccc2F)c2cccc3c2N(CC3)C1=O)c1cc2ccccc2[nH]1,-0.562%,
Fc1ccc(C(OCCN2CCN(CCCc3ccccc3)CC2)c2ccc(F)cc2)cc1,,29.8 µM (active)

SMILES,"viability change, negative = cytotoxic",Potency
Cc1c([N+](=O)[O-])cc2c(c1[N+](=O)[O-])C(C)(C)CC2(C)C,2.21%,
[Cl][Hg][c]1ccccc1,,1.72 µM (active)
NC1CCC(CC2CCC(N)CC2)CC1 (stereo not given),2.37%,
Clc1ccc(C(Cl)(Cl)Cl)cc1Cl,-20%,
COc1nc(C)nc(NC(=O)NS(=O)(=O)c2ccccc2Cl)n1,1.63%,
O.O.O.O.O.O.O=S(=O)([O-])[O-].[Ni+2],-3.41%,
Cc1ccc(C)c2ccccc12,-0.871%,
Nc1ccccc1-c1ccccc1,-1.04%,
C=CC(=O)[O][Sn]([CH2]CCC)([CH2]CCC)[CH2]CCC,,0.686 µM (active)
CC(=O)[O-].CC(=O)[O-].CC(=O)[O-].[Sb+3],-9.94% [at 8.36 µM],
C[C@]12C/C(=C/O)C(=O)C[C@@H]1CC[C@@H]1[C@@H]2CC[C@@]2(C)[C@H]1CC[C@]2(C)O,-0.909%,
C=CC(=C)C,-7.11%,
Cc1cc(C2CC2)nc(Nc2ccccc2)n1,-24.6%,
CCN(CC)C(=S)S,3.45% [at 94.8 µM],
CCCCc1ccccc1,-7.22%,
CCn1cc[n+](C)c1 (tested in a mixture with another compound),3.44%,
CC(Cc1ccc(OCC(=O)O)cc1)NCC(O)c1csc(C(F)(F)F)n1 (stereo not given),8.52%,
O=C1C[C@@H]2OCC=C3CN4CC[C@]56c7ccccc7N1[C@H]5[C@H]2[C@H]3C[C@H]46,-12%,
CSC1=N[C@@](C)(c2ccccc2)C(=O)N1Nc1ccccc1,5.73%,
CCC1COC(Cn2cncn2)(c2ccc(Cl)cc2Cl)O1 (stereo not given),-0.55%,
